{"source": "paper PMC4336329", "about": "(PLoS ONE, 2015)", "note": "Hit rate of the full screen: of about 310,000 compounds, about 14,000 (4.5%) showed an effect of 50% or more. The effect is printed as a negative number. Many of the other results were omitted from the sample, so strong results are more common in it than they were.", "data": [{"target": "human ether-à-go-go-related gene (hERG) potassium channel (human, UniProt Q12809)", "sequence (Q12809 whole entry, looked up)": "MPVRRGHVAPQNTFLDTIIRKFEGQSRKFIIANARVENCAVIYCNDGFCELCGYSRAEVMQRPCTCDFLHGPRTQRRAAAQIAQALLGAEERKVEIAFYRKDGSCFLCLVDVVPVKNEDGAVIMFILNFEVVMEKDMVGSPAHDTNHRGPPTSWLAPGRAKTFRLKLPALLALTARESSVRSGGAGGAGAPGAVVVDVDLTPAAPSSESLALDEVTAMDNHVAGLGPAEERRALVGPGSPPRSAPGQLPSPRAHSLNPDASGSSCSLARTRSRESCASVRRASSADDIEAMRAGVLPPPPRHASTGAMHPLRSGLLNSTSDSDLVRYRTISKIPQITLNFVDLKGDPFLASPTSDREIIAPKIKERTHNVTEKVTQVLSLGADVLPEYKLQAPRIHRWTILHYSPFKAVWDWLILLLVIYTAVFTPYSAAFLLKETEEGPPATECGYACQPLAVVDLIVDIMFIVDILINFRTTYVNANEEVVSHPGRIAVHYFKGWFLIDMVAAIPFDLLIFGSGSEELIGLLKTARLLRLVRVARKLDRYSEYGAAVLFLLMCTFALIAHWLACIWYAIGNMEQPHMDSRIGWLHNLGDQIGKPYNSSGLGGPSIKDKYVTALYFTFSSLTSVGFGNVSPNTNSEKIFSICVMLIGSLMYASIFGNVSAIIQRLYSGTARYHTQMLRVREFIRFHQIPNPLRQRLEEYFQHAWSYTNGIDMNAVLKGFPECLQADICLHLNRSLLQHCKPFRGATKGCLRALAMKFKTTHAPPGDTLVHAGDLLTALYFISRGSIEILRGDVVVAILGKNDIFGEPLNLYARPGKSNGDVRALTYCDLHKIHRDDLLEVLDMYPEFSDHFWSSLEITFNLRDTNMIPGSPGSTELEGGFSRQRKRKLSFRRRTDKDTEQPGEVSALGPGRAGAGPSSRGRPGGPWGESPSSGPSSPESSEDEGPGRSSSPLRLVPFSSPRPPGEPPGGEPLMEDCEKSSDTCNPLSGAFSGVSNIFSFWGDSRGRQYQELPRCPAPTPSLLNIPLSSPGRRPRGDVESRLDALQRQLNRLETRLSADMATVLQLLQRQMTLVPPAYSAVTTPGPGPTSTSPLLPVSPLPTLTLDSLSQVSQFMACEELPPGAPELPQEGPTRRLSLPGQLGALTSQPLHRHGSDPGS", "assay": "primary screen, population patch clamp on CHO cells stably expressing hERG; higher = less effect of the substance", "description": "Briefly, Chinese hamster ovary (CHO) cells stably expressing the hERG channel were dislodged from tissue culture flasks and dispensed into PPC plates. […] During the recording, background leak currents were estimated by a 100 ms step to -80 mV from an initial holding potential of -70 mV and subtracted from the subsequent current measurement. The campaign was conducted in two phases using slight differences in recording protocol. In the first phase, the initial voltage pulse used a 100 ms step to -30 mV from a holding potential of -70 mV, a 2 s conditioning step to +25 mV, and a 2 s test step to -30 mV. During the second phase of the screen, the potential during the conditioning step was raised to +45 mV. In both phases of the campaign, a secondary voltage pulse was applied using the same parameters as the second phase initial pulse. The initial and secondary pulses were applied in the absence of compound, and upon application of 1 μM and 10 μM test concentrations. […]", "units": {"hERG current change (%, negative = inhibition) at 10uM": "%"}, "values": [{"compound": "CCCCNC(=O)C1(O)c2cc(Br)ccc2NC(=O)N1c1cccc(OC)c1", "note": "(stereo not shown);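 also: peak tail current of the secondary pulse compared with the same well before compound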", "hERG current change (%, negative = inhibition) at 10uM": 7.42}, {"compound": "COc1ccccc1CCNC(=O)NC1CCCCC1", "hERG current change (%, negative = inhibition) at 10uM": -12.1}, {"compound": "OCCC1CN(CCCc2ccccc2)CCN1CCc1ccccc1", "note": "(stereo not shown)", "hERG current change (%, negative = inhibition) at 10uM": -77.2}, {"compound": "C/C(N)=C(/C#N)C(=O)COC(=O)c1cccc2ccccc12", "hERG current change (%, negative = inhibition) at 10uM": -8.17}, {"compound": "O=C(C1CCN(S(=O)(=O)c2cccc3nsnc23)CC1)N1CCCCC1", "hERG current change (%, negative = inhibition) at 10uM": 2.03}, {"compound": "Cc1ccc(-n2nnnc2SCC(=O)NC2CCCc3ccccc32)c(C)c1", "note": "(stereo not shown)", "hERG current change (%, negative = inhibition) at 10uM": -7.69}, {"compound": "CCOc1ccc(NC(=O)C2CCCN2S(=O)(=O)c2ccc3c(c2)C(C)(C)C(=O)N3C)cc1", "note": "(stereo not shown)", "hERG current change (%, negative = inhibition) at 10uM": -6.75}, {"compound": "Cc1sc2ncnc(N3CCN(S(=O)(=O)c4ccccc4)CC3)c2c1C", "hERG current change (%, negative = inhibition) at 10uM": -18.6}, {"compound": "CC(=O)Nc1ccc(S(=O)(=O)N(CCCN2CCOCC2)Cc2cccs2)cc1.O=C(O)C(=O)O", "hERG current change (%, negative = inhibition) at 10uM": -20.9}, {"compound": "CCCCCNC(=O)c1cccnc1SCC(=O)Nc1ccccc1OC", "hERG current change (%, negative = inhibition) at 10uM": -65.6}, {"compound": "CCC(=O)N/N=C/c1ccc(OS(=O)(=O)c2ccccc2)cc1", "hERG current change (%, negative = inhibition) at 10uM": -17.5}, {"compound": "CCn1c(Sc2ccc([N+](=O)[O-])cn2)nnc1-c1ccco1", "hERG current change (%, negative = inhibition) at 10uM": -66.5}, {"compound": "CCc1c(O)nc(SCC(=O)Nc2nc3ccccc3s2)n(-c2ccc(C)cc2)c1=O", "hERG current change (%, negative = inhibition) at 10uM": -17.8}, {"compound": "CC(OC(=O)CN1C(=O)NC2(CCCC2)C1=O)C(=O)Nc1cccc(Cl)c1", "note": "(stereo not shown)", "hERG current change (%, negative = inhibition) at 10uM": -15.3}, {"compound": "COC(=O)c1c(C)n(Cc2ccccc2)c2ccc(O)cc12", "hERG current change (%, negative = inhibition) at 10uM": 14.8}, {"compound": "CCc1cc(C(=O)OC)c(NC(=O)CN2CCN(C(=O)c3ccco3)CC2)s1", "hERG current change (%, negative = inhibition) at 10uM": -51.6}, {"compound": "Cc1ccc(N2C(=O)CC(Nc3cccc4ccccc34)C2=O)cc1", "note": "(stereo not shown)", "hERG current change (%, negative = inhibition) at 10uM": 27.6}, {"compound": "O=C(CCc1nc(-c2ccccc2)no1)NC1CCCCCC1", "hERG current change (%, negative = inhibition) at 10uM": 1.28}, {"compound": "CSc1cccc(NC(=O)CCS(=O)(=O)c2cccc3nonc23)c1", "hERG current change (%, negative = inhibition) at 10uM": -15.1}, {"compound": "Cc1ccc(S(=O)(=O)NCCC(=O)N2CCN(Cc3ccccc3)CC2)cc1", "hERG current change (%, negative = inhibition) at 10uM": 11}, {"compound": "CC(=O)c1cccc(NC(=O)CN(C)Cc2ccc(OC(F)F)cc2)c1", "hERG current change (%, negative = inhibition) at 10uM": -55}, {"compound": "Cc1ccc(-c2ccc(S(=O)(=O)NCC3CCCO3)cc2)cc1", "note": "(stereo not shown)", "hERG current change (%, negative = inhibition) at 10uM": 26.2}, {"compound": "COCCN(C(=O)COC(=O)c1ccccc1Nc1ccccc1)c1c(N)n(Cc2ccccc2)c(=O)[nH]c1=O", "hERG current change (%, negative = inhibition) at 10uM": -44.9}, {"compound": "CCc1ccccc1NC(=O)C1CCCN1S(=O)(=O)c1ccc2c(c1)n(C)c(=O)c(=O)n2C", "note": "(stereo not shown)", "hERG current change (%, negative = inhibition) at 10uM": -3.91}, {"compound": "Cc1c(Cl)cccc1-n1ccnc1SCC(=O)O", "hERG current change (%, negative = inhibition) at 10uM": 18.2}, {"compound": "COc1ccc(OC)c(-n2c(SCC(C)=O)nnc2-c2cccc(S(=O)(=O)N(C)C)c2)c1", "hERG current change (%, negative = inhibition) at 10uM": -16.9}, {"compound": "O=C(N/N=C/C(Br)=C/c1ccccc1)c1ccccc1F", "hERG current change (%, negative = inhibition) at 10uM": -38.5}, {"compound": "O=C(CCC1CCCCC1)NCc1ccccn1", "hERG current change (%, negative = inhibition) at 10uM": -10.8}, {"compound": "O=C(C[n+]1ccc(/C=C/c2ccccc2)cc1)c1ccc2c(c1)OCCO2.[Br-]", "hERG current change (%, negative = inhibition) at 10uM": -50.2}, {"compound": "O=C(CCC(=O)N/N=C/c1ccc(Br)s1)NCc1ccccc1", "hERG current change (%, negative = inhibition) at 10uM": 5.19}, {"compound": "O=C(c1ccccc1)N1CCCCC(Sc2nnc3ccccn23)C1=O", "note": "(stereo not shown)", "hERG current change (%, negative = inhibition) at 10uM": 5.24}, {"compound": "Cn1c(C(=O)NC2CC2)cc(=O)n(C)c1=O", "hERG current change (%, negative = inhibition) at 10uM": -8}, {"compound": "Cc1ccc(S(=O)(=O)N2CCN(C(=O)COc3ccc(C)nc3[N+](=O)[O-])CC2)c(C)c1", "hERG current change (%, negative = inhibition) at 10uM": -61}, {"compound": "CCc1nnc(NC(=O)CSc2nnc(-c3ccco3)n2CC)s1", "hERG current change (%, negative = inhibition) at 10uM": 13.7}, {"compound": "c1ccc(CN2CCC3(CC2)Nc2ccccc2CO3)cc1", "hERG current change (%, negative = inhibition) at 10uM": -21.9}, {"compound": "CCc1ccc(-c2cc(C)no2)cc1S(=O)(=O)N1CCN(c2ccc(F)cc2)CC1", "hERG current change (%, negative = inhibition) at 10uM": 7.09}, {"compound": "COc1ccc(-c2cc(CNS(=O)(=O)c3cc(OC)ccc3OC)on2)cc1", "hERG current change (%, negative = inhibition) at 10uM": 6.1}, {"compound": "Cn1cc(S(=O)(=O)N2CCCC2)cc1C(=O)NCCc1ccccc1", "hERG current change (%, negative = inhibition) at 10uM": -2.66}, {"compound": "O=C(CSc1nnc(-c2ccco2)n1Cc1ccccc1)OC1CCCCC1", "hERG current change (%, negative = inhibition) at 10uM": -92.1}, {"compound": "CCCCc1cc(=O)oc2cc(C)cc(OCC(=O)NCc3cccnc3)c12", "hERG current change (%, negative = inhibition) at 10uM": -54.1}, {"compound": "O=C(CSc1ccc2nnc(-c3ccccn3)n2n1)Nc1ccc2c(c1)OCCO2", "hERG current change (%, negative = inhibition) at 10uM": -40.6}, {"compound": "CCOc1ccc(CCNC(=O)C2CCCN(S(=O)(=O)N3CCOCC3)C2)cc1OCC", "note": "(stereo not shown)", "hERG current change (%, negative = inhibition) at 10uM": 0.332}, {"compound": "O=C(CSc1nc(Nc2ccccc2)nc(N2CCOCC2)n1)Nc1ccc([N+](=O)[O-])cc1", "hERG current change (%, negative = inhibition) at 10uM": 9.65}, {"compound": "COc1ccc(NC(=O)/C=C/c2ccccc2[N+](=O)[O-])c(OC)c1", "hERG current change (%, negative = inhibition) at 10uM": 4.66}, {"compound": "O=C1CC2(CCN(C(=O)COc3ccc(F)cc3)CC2)Oc2ccccc21", "hERG current change (%, negative = inhibition) at 10uM": -42.6}, {"compound": "N/C(=N\\OC(=O)Nc1ccccc1)c1ncc([N+](=O)[O-])s1", "hERG current change (%, negative = inhibition) at 10uM": -2.31}, {"compound": "COc1ccc(C(=O)Nn2cnc3ccccc3c2=O)cc1[N+](=O)[O-]", "hERG current change (%, negative = inhibition) at 10uM": -4.64}, {"compound": "Cn1c(CO)cnc1SCc1ccc(Cl)cc1", "hERG current change (%, negative = inhibition) at 10uM": 0.94}, {"compound": "COC(=O)CSc1nnc(SCc2ccccc2)s1", "hERG current change (%, negative = inhibition) at 10uM": 7.89}, {"compound": "COc1ccc(-c2cc(C(F)F)nc(-n3nc(C)cc3C)n2)cc1", "hERG current change (%, negative = inhibition) at 10uM": 11.7}, {"compound": "CC1=NNC(=O)C1C(c1cccc(O)c1)C(C#N)C#N", "note": "(stereo not shown)", "hERG current change (%, negative = inhibition) at 10uM": 14.3}, {"compound": "CSc1ccc(/C=C2\\C(=N)N3N=C(CC(=O)N4CCOCC4)SC3=NC2=O)cc1", "hERG current change (%, negative = inhibition) at 10uM": 14.2}, {"compound": "NNC(=O)c1sccc1OCc1ccc(Cl)cc1Cl", "hERG current change (%, negative = inhibition) at 10uM": -18.5}, {"compound": "CCCCNCCOCCOc1ccc(C)cc1Br.O=C(O)C(=O)O", "hERG current change (%, negative = inhibition) at 10uM": -32.1}, {"compound": "Cc1nc2ccccc2nc1CN1CCN(Cc2ccc(F)c(F)c2)C(CCO)C1", "note": "(stereo not shown)", "hERG current change (%, negative = inhibition) at 10uM": -40.4}]}]}
